PubChem BioAssay AID1159580 (chemical genetic matrix, 2015)
Where “and” joins values, the source holds several entries; their conditions need not be identical. Identical values can stand only once. Among all 5,500 compounds or so, about 2,000 (36%) were called active. Roughly 18% stayed inconclusive and do not appear here. Cut-off read from the data, not from the text of the source: active = normalized growth mostly below about 0.91 (no sharp cut-off); inconclusive = no clear call, values can overlap the other calls; inactive = mostly above about 0.92. The list shows a part of the results.

Assay: chemical genetic growth profiling, strain panel (AID 1159580);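 note: tested at 20 µM; growth read once vehicle control cultures reached saturation at 30 °C; 1 = growth at the plate median or of vehicle wells; lower values mean less growth of the strain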
Settings: S. cerevisiae deletion strains, growth OD

Measured: normalized growth

COc1cc([C@@H]2c3cc4c(cc3C(O[C@@H]3O[C@@H]5CO[C@@H](c6cccs6)OC5[C@H](O)[C@H]3O)C3COC(=O)[C@@H]32)OCO4)cc(OC)c1O (stereo not given in full)
inactive: locus YAL013W, strain DEP1, stronger effect = lower value 1.01 | locus YAL021C, strain ccr4, stronger effect = lower value 0.986 | locus YAL026C, strain drs2, stronger effect = lower value 0.957 | locus YAL030W, strain snc1, stronger effect = lower value 0.995 | locus YBL061C, strain skt5, stronger effect = lower value 0.981 | locus YBR009C, strain hhf1, stronger effect = lower value 0.955 | locus YBR021W, strain FUR4, stronger effect = lower value 1 | locus YBR023C, strain chs3, stronger effect = lower value 1.01 | locus YBR171W, strain sec66, stronger effect = lower value 0.981 | locus YBR229C, strain ROT2, stronger effect = lower value 1 | locus YBR231C, strain swc5, stronger effect = lower value 0.997 | locus YBR279W, strain paf1, stronger effect = lower value 0.967 | locus YCL011C, strain gbp2, stronger effect = lower value 0.987 | locus YCL016C, strain dcc1, stronger effect = lower value 1.02 | locus YCL029C, strain bik1, stronger effect = lower value 1.03 | locus YCL061C, strain MRC1, stronger effect = lower value 0.969 | locus YCL069W, strain vba3, stronger effect = lower value 0.971 | locus YCR088W, strain abp1, stronger effect = lower value 0.984 | locus YDL005C, strain med2, stronger effect = lower value 0.971 | locus YDL035C, strain GPR1, stronger effect = lower value 1.02 | locus YDL040C, strain nat1, stronger effect = lower value 0.982 | locus YDL074C, strain BRE1, stronger effect = lower value 0.996 | locus YDL101C, strain DUN1, stronger effect = lower value 1.01 | locus YDL134C, strain PPH21, stronger effect = lower value 1.01 | locus YDL185W, strain tfp1, stronger effect = lower value 1.03 | locus YDL192W, strain arf1, stronger effect = lower value 1.02 | locus YDR001C, strain nth1, stronger effect = lower value 0.985 | locus YDR069C, strain doa4, stronger effect = lower value 0.983 | locus YDR101C, strain arx1, stronger effect = lower value 1 | locus YDR137W, strain rgp1, stronger effect = lower value 0.972 | locus YDR150W, strain NUM1, stronger effect = lower value 0.998 | locus YDR159W, strain sac3, stronger effect = lower value 0.932 | locus YDR162C, strain NBP2, stronger effect = lower value 1.01 | locus YDR195W, strain ref2 0.961 | locus YDR297W, strain sur2, stronger effect = lower value 0.992 | locus YDR318W, strain mcm21, stronger effect = lower value 1.02 | locus YDR334W, strain swr1, stronger effect = lower value 0.972 | locus YDR335W, strain msn5, stronger effect = lower value 0.99 | locus YDR388W, stronger effect = lower value 1.01 | locus YDR392W, strain spt3, stronger effect = lower value 0.97 | locus YDR502C, strain sam2, stronger effect = lower value 1.02 | locus YEL003W, strain gim4, stronger effect = lower value 0.969 | locus YEL037C, strain rad23, stronger effect = lower value 0.964 | locus YEL061C, strain CIN8 (second series), stronger effect = lower value 0.967 | locus YEL061C, strain CIN8, stronger effect = lower value 1 | locus YER015W, strain faa2, stronger effect = lower value 0.989 | locus YER016W, strain bim1, stronger effect = lower value 0.999 | locus YER110C, stronger effect = lower value 1.02 | locus YER111C, strain swi4, stronger effect = lower value 0.98 | locus YER155C, strain BEM2 (second series), stronger effect = lower value 1.01 | locus YER155C, strain BEM2, stronger effect = lower value 1 | locus YER167W, strain BCK2, stronger effect = lower value 1.01 | locus YFR010W, strain ubp6, stronger effect = lower value 0.956 | locus YGL078C, strain dbp3, stronger effect = lower value 1.02 | locus YGL086W, strain mad1, stronger effect = lower value 1.01 | locus YGL167C, strain pmr1, stronger effect = lower value 0.981 | locus YGL173C, strain kem1, stronger effect = lower value 0.983 | locus YGL227W, strain vid30, stronger effect = lower value 0.994 | locus YGL240W, strain doc1, stronger effect = lower value 1.01 | locus YGL248W, strain PDE1, stronger effect = lower value 1 | locus YGL253W, strain hxk2, stronger effect = lower value 0.964 | locus YGR135W, strain pre9, stronger effect = lower value 1.01 | locus YGR229C, strain SMI1, stronger effect = lower value 1 | locus YGR252W, strain gcn5, stronger effect = lower value 1.03 | locus YHR013C, strain ard1, stronger effect = lower value 0.997 | locus YHR027C, strain rpn1, stronger effect = lower value 0.975 | locus YHR030C, strain SLT2, stronger effect = lower value 1 and 1.02 | locus YHR079C, strain IRE1 (second series), stronger effect = lower value 1.02 | locus YHR079C, strain IRE1, stronger effect = lower value 1.01 | locus YHR094C, strain hxt1, stronger effect = lower value 1.01 | locus YHR129C, strain ARP1, stronger effect = lower value 1 | locus YHR142W, strain chs7, stronger effect = lower value 0.981 | locus YHR200W, strain rpn10, stronger effect = lower value 1.01 | locus YIL066C, strain RNR3, stronger effect = lower value 1.01 | locus YIL073C, strain SPO22, stronger effect = lower value 1.04 | locus YIL125W, strain kgd1, stronger effect = lower value 1.01 | locus YIR030C, strain dcg1, stronger effect = lower value 1.02 | locus YJL092W, strain hpr5, stronger effect = lower value 0.977 | locus YJL095W, strain BCK1 (second series), stronger effect = lower value 0.992 | locus YJL095W, strain BCK1, stronger effect = lower value 0.991 and 1 | locus YJL115W, strain asf1, stronger effect = lower value 0.96 | locus YJL129C, strain trk1, stronger effect = lower value 0.993 | locus YJL134W, strain LCB3, stronger effect = lower value 1 | locus YJL154C, strain vps35, stronger effect = lower value 0.979 | locus YJL164C, strain tpk1, stronger effect = lower value 0.962 | locus YJL166W, strain qcr8, stronger effect = lower value 1.01 | locus YJL168C, strain set2, stronger effect = lower value 1.01 | locus YJL187C, strain SWE1 (second series), stronger effect = lower value 1 | locus YJL187C, strain SWE1, stronger effect = lower value 0.984 | locus YJR043C, strain POL32, stronger effect = lower value 0.982
